Source: PubChem BioAssay (NCI)
About 79,000 compounds went through this panel and 15% of them were active in at least one assay; those are over-represented in the sample as a whole. Calls of active or inactive are those of the source. Cut-off read from the data, not from the text of the source: active = growth inhibition above about 70%; inactive = the rest.

Legend:
[1] = NCI Yeast Anticancer Drug Screen. Data for the wt1 strain (AID 149);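 note: 0% = growth of vehicle-treated wt1 cultures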; conditions: S. cerevisiae wt1 strain (SPY 50644) growth inhibition, hits give high values
Summary of the method: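 Using yeast strain wt1, compound-induced growth inhibition was determined against vehicle-treated cultures.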

[2] = NCI Yeast Anticancer Drug Screen. Data for the rad50EPP+ strain (AID 151);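 note: 0% = growth of vehicle-treated control cultures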; conditions: S. cerevisiae rad50 mutant strain, hits give high values
Summary of the method: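 Measured: growth inhibition of rad50EPP+ yeast. Reference: vehicle-treated controls. Screen uses strains with defined genetic alterations in DNA damage repair or cell cycle control.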

[3] = NCI Yeast Anticancer Drug Screen. Data for the mgt1 strain (AID 153); conditions: S. cerevisiae mgt1 mutant growth inhibition, hits give high values
Summary of the method: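 Compounds were applied to mgt1 mutant yeast, and growth was then compared against vehicle-treated control cultures to give percent inhibition.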

[4] = NCI Yeast Anticancer Drug Screen. Data for the rad50 strain (AID 155);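 note: 0% = growth of vehicle-only cultures of the same strain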; conditions: S. cerevisiae rad50 strain growth inhibition, hits give high values
Summary of the method: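 Relative growth inhibition (compound vs vehicle) was measured in yeast with a defined repair-gene alteration.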

[5] = NCI Yeast Anticancer Drug Screen. Data for the mec2-1 strain (AID 157); conditions: S. cerevisiae mec2-1 strain, hits give high values
Summary of the method: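 Compounds were applied to mec2-1 yeast cells. Their growth was then compared with that of vehicle-treated cultures to give growth inhibition.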

[6] = NCI Yeast Anticancer Drug Screen. Data for the rad14 strain (AID 159);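 note: 0% = growth of vehicle-treated control cultures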; conditions: S. cerevisiae rad14 strain growth inhibition, hits give high values
Summary of the method: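 Screen for anticancer potential: a yeast strain altered in DNA damage repair is grown with compound, and reduced growth is quantified against vehicle controls.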

[7] = NCI Yeast Anticancer Drug Screen. Data for the sgs1 mgt1 strain (AID 161);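 note: 0% = growth of cultures given vehicle only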; conditions: S. cerevisiae sgs1 mgt1 strain, hits give high values
Summary of the method: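 Compounds are added to genetically altered yeast, and growth is compared with cultures given vehicle alone to give percent inhibition.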

[8] = NCI Yeast Anticancer Drug Screen. Data for the CLN2oe strain (AID 163);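 note: 0% = growth of vehicle-only control cultures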; conditions: S. cerevisiae CLN2oe strain, hits give high values
Summary of the method: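 Cells of an engineered yeast line with disturbed cell-cycle regulation are treated with compound. Inhibition of growth is then calculated relative to the vehicle-treated reference.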

[9] = NCI Yeast Anticancer Drug Screen. Data for the cln2 rad14 strain (AID 165);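 note: 0% = growth equal to vehicle treated cultures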; conditions: S. cerevisiae cln2 rad14 strain, hits give high values
Summary of the method: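 Strain: cln2 rad14 yeast, altered in cell cycle control and DNA damage repair. Read-out: growth inhibition vs vehicle.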

[10] = NCI Yeast Anticancer Drug Screen. Data for the bub3 strain (AID 167); conditions: S. cerevisiae bub3 mutant strain, hits give high values
Summary of the method: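 Screening used yeast with an engineered genetic alteration affecting cell cycle control. Compound-exposed cultures were compared with vehicle cultures, and reduced growth was taken as inhibition.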

[11] = NCI Yeast Anticancer Drug Screen. Data for the wt2 strain (AID 169);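 note: 0% = growth of vehicle-treated yeast cultures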; conditions: S. cerevisiae wt2 strain growth inhibition, hits give high values
Summary of the method: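 Growth of compound-treated yeast is measured and expressed as inhibition relative to vehicle-only controls.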

[12] = NCI Yeast Anticancer Drug Screen. Data for the mlh1 strain (AID 171);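 note: 0% = growth of vehicle-treated control cultures of the same strain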; conditions: S. cerevisiae mlh1 strain growth inhibition, hits give high values
Summary of the method: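 Test agents were incubated with yeast bearing a defined DNA damage repair or cell cycle control alteration; values are growth inhibition normalised to vehicle-treated cultures.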

[13] = NCI Yeast Anticancer Drug Screen. Data for the sgs1 strain (AID 173);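 note: 0% = growth of vehicle-only control cultures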; conditions: S. cerevisiae sgs1 mutant, hits give high values
Summary of the method: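 Strain with an altered DNA repair or cell cycle pathway exposed to compound. Growth then measured. Value = inhibition versus vehicle control.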

[14] = NCI Yeast Anticancer Drug Screen. Data for the mlh1 rad18 strain (AID 175); conditions: S. cerevisiae mlh1 rad18 strain growth inhibition, hits give high values
Summary of the method: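 A repair-deficient yeast strain is exposed to test compound, and growth is scored relative to vehicle-treated controls.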

[15] = NCI Yeast Anticancer Drug Screen. Data for the rad18 strain (AID 177); conditions: S. cerevisiae rad18 mutant growth inhibition, hits give high values
Summary of the method: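 DNA-repair-defective yeast; compound treatment; growth inhibition scored against vehicle.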

[16] = at 5.0 µM (retest, dose inferred, filed as 0.5)
[17] = at 50.0 µM (retest, dose inferred, filed as 5.0)

Measured: growth inhibition

COc1ccc(C(C#N)=C2C=CC(=NO)C=C2)cc1
active: [1]; at 33.0 µM 96% | [1]; at 100.0 µM 97% | [2]; at 3.7 µM 70% | [2]; at 11.0 µM 90% | [2]; at 33.0 µM 93% | [2]; at 100.0 µM 93% | [3]; at 11.0 µM 88% | [3]; at 33.0 µM 97% | [3]; at 100.0 µM 91% | [4]; at 11.0 µM 81% | [4]; at 33.0 µM 96% | [4]; at 100.0 µM 95% | [5]; at 11.0 µM 96% | [5]; at 33.0 µM 97% | [5]; at 50.0 µM 88.2% | [5]; at 100.0 µM 98% | [6]; at 11.0 µM 83% | [6]; at 33.0 µM 96% | [6]; at 100.0 µM 82% | [7]; [17] 79% | [7]; at 50.0 µM 87.7% | [10]; [17] 82% | [10]; at 50.0 µM 85.8% | [10]; at 100.0 µM 72% | [11]; at 11.0 µM 84% | [11]; at 33.0 µM 99% | [11]; at 100.0 µM 99% | [12]; at 33.0 µM 97% | [12]; at 100.0 µM 95% | [13]; at 11.0 µM 87% | [13]; at 33.0 µM 99% | [13]; at 100.0 µM 98% | [14]; [17] 85% | [14]; at 50.0 µM 91.5% | [15]; at 11.0 µM 90% | [15]; at 33.0 µM 97% | [15]; at 100.0 µM 96%
inactive: [1]; at 1.2 µM -1% | [1]; at 3.7 µM -2% | [1]; at 11.0 µM 14% | [2]; at 1.2 µM 42% | [3]; at 1.2 µM 0% | [3]; at 3.7 µM 18% | [4]; at 1.2 µM 18% | [4]; at 3.7 µM 38% | [4]; [16] 23% | [4]; [17] 62% | [4]; at 50.0 µM 65.4% | [5]; at 1.2 µM 1% | [5]; at 3.7 µM 16% | [5]; [16] -2% | [5]; [17] 25% | [6]; at 1.2 µM 13% | [6]; at 3.7 µM 19% | [7]; [16] 51% | [8]; at 1.2 µM 7% | [8]; at 3.7 µM 11% | [8]; at 11.0 µM 58% | [8]; at 33.0 µM 55% | [8]; at 100.0 µM 68% | [9]; [16] 17% | [9]; [17] 41% | [9]; at 50.0 µM 60.3% | [10]; at 1.2 µM -1% | [10]; at 3.7 µM 7% | [10]; [16] 24% | [10]; at 11.0 µM 22% | [10]; at 33.0 µM 42% | [11]; at 1.2 µM -9% | [11]; at 3.7 µM 42% | [12]; at 1.2 µM 8% | [12]; at 3.7 µM 29% | [12]; at 11.0 µM 66% | [13]; at 1.2 µM 5% | [13]; at 3.7 µM 32% | [14]; [16] 48% | [15]; at 1.2 µM 11% | [15]; at 3.7 µM 38%

CCOC(=O)Nc1ccc2c(c1)Cc1ccccc1-2
active: [10]; [17] 88% | [10]; at 50.0 µM 87.2%
inactive: [1]; at 1.2 µM -2% | [1]; at 3.7 µM 5% | [1]; at 11.0 µM 11% | [1]; at 33.0 µM 7% | [1]; at 100.0 µM 10% | [2]; at 1.2 µM -6% | [2]; at 3.7 µM -13% | [2]; at 11.0 µM 15% | [2]; at 33.0 µM 21% | [2]; at 100.0 µM 21% | [4]; at 1.2 µM -15% | [4]; at 3.7 µM -14% | [4]; [16] 4% | [4]; at 11.0 µM -23% | [4]; at 33.0 µM -22% | [4]; [17] 2% | [4]; at 50.0 µM -9.4% | [4]; at 100.0 µM -9% | [5]; at 1.2 µM -4% | [5]; at 3.7 µM -4% | [5]; [16] 1% | [5]; at 11.0 µM -6% | [5]; at 33.0 µM -5% | [5]; [17] 12% | [5]; at 50.0 µM -5.5% | [5]; at 100.0 µM -2% | [7]; [16] 4% | [7]; [17] 8% | [7]; at 50.0 µM 5.6% | [8]; at 1.2 µM -9% | [8]; at 3.7 µM -12% | [8]; at 11.0 µM -13% | [8]; at 33.0 µM -12% | [8]; at 100.0 µM -7% | [9]; [16] -8% | [9]; [17] -3% | [9]; at 50.0 µM -19% | [10]; at 1.2 µM 35% | [10]; at 3.7 µM 28% | [10]; [16] 49% | [10]; at 11.0 µM 21% | [10]; at 33.0 µM 21% | [10]; at 100.0 µM 26% | [11]; at 1.2 µM 5% | [11]; at 3.7 µM 9% | [11]; at 11.0 µM 14% | [11]; at 33.0 µM 19% | [11]; at 100.0 µM 14% | [12]; at 1.2 µM -14% | [12]; at 3.7 µM -8% | [12]; at 11.0 µM -7% | [12]; at 33.0 µM -7% | [12]; at 100.0 µM -5% | [13]; at 1.2 µM -18% | [13]; at 3.7 µM -12% | [13]; at 11.0 µM -4% | [13]; at 33.0 µM 3% | [13]; at 100.0 µM 0% | [14]; [16] -11% | [14]; [17] -25% | [14]; at 50.0 µM 16.4% | [15]; at 1.2 µM -11% | [15]; at 3.7 µM -7% | [15]; at 11.0 µM -4% | [15]; at 33.0 µM -6% | [15]; at 100.0 µM -10%

CC(=O)[O-].O=C([CH-]C(=O)c1ccccc1)c1ccccc1.O=C([CH-]C(=O)c1ccccc1)c1ccccc1.[Sm+3]
inactive: [1]; at 1.2 µM 4% | [1]; at 3.7 µM 4% | [1]; at 11.0 µM 25% | [2]; at 1.2 µM 35% | [2]; at 11.0 µM 52% | [3]; at 1.2 µM 0% | [3]; at 3.7 µM 6% | [3]; at 11.0 µM 50% | [6]; at 1.2 µM 6% | [6]; at 3.7 µM 7% | [8]; at 1.2 µM -3% | [8]; at 3.7 µM 6% | [8]; at 11.0 µM 45% | [11]; at 1.2 µM 1% | [11]; at 3.7 µM 8% | [11]; at 11.0 µM 65% | [12]; at 1.2 µM 3% | [12]; at 3.7 µM 8% | [13]; at 1.2 µM 2% | [13]; at 3.7 µM 7% | [13]; at 11.0 µM 59% | [15]; at 1.2 µM 5% | [15]; at 3.7 µM 12% | [15]; at 11.0 µM 43%
active: [1]; at 33.0 µM 98% | [1]; at 100.0 µM 97% | [2]; at 3.7 µM 70% | [2]; at 33.0 µM 70% | [2]; at 100.0 µM 79% | [3]; at 33.0 µM 98% | [3]; at 100.0 µM 98% | [6]; at 11.0 µM 97% | [6]; at 33.0 µM 99% | [6]; at 100.0 µM 98% | [8]; at 33.0 µM 97% | [8]; at 100.0 µM 97% | [11]; at 33.0 µM 98% | [11]; at 100.0 µM 98% | [12]; at 11.0 µM 70% | [12]; at 33.0 µM 98% | [12]; at 100.0 µM 99% | [13]; at 33.0 µM 97% | [13]; at 100.0 µM 97% | [15]; at 33.0 µM 98% | [15]; at 100.0 µM 97%
